Assay outcomes (PubChem)
Efflux pump mplx = antifungal efflux pump inhibition, Nile Red retention; S. cerevisiae Candida pump triplex; inhibition, % at 10 µM; 330,000 tested, 0.44% active;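 active means plate passing quality check with inhibition over a set limit, or well fluorescence over plate mean plus 4 SD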;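 further: Nile Red retained in pooled yeast measured as flow cytometry median fluorescence; higher means more Nile Red kept so more efflux inhibition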
CR mimetic SO = yeast age-related superoxide inhibition as caloric restriction mimetic. S. cerevisiae aged cells, superoxide DHE fluorescence; active compounds read low. superoxide response (% of plate mean), % at 10 µM. 330,000 tested, 0.18% active. AID 2690;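 active means superoxide response under a set limit, about three screen SD below normal, cut at about 65% in these data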;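 further: yeast aged for seven days with compound at 30 °C before DHE staining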
GRK2 inh = blocks RNA aptamer binding to human GRK2; P25098; bead flow cytometry, FAM-aptamer displacement from GRK2; inhibition of aptamer binding, % at 10 µM; 330,000 tested, 0.59% active;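 active means inhibition of aptamer binding above 40%, roughly 3 SD of noise, on plates passing a quality check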;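 further: median bead fluorescence of bound FAM aptamer so fluorescent compounds give negative values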
Target sequence (P25098 whole entry, looked up): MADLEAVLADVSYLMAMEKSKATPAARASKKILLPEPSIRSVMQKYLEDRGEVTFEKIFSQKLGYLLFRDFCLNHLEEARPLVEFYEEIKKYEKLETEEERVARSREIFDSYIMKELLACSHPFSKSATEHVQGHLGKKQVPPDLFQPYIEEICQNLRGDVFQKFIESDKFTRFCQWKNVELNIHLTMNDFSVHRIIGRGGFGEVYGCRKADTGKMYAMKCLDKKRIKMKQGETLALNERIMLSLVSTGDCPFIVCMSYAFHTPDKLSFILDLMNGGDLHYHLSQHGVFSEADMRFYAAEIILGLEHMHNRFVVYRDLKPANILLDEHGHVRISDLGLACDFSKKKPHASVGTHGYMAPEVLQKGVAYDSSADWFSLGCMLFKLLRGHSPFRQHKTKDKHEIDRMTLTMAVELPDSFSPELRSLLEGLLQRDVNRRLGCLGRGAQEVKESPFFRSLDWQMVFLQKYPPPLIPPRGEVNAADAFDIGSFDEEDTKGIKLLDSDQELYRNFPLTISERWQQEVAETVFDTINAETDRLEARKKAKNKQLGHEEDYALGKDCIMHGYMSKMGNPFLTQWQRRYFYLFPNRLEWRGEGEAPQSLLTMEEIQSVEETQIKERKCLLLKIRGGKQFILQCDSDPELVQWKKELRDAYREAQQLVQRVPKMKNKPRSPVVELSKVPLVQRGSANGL
ATG4B inh = ATG4B (human) cysteine protease inhibition; Q9Y4P1; ATG4B cleavage of LC3-PLA2, NBD-HPC fluorescence, 1 h; inhibition, % at 8.33 µM; 340,000 tested, 0.51% active; AID 504462; in the data active means inhibition above about 40%
GRK2 CP1 = confirmation of human GRK2 inhibitors displacing RNA aptamer | shares compounds with GRK2 inh | bead-bound GRK2, FAM-aptamer displacement, flow cytometry | aptamer displacement, % at 10 µM | 2,000 tested, 4% active | AID 504451;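 active means aptamer displacement above 40%, near three times the noise of non-fluorescent compounds, on plates passing quality checks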;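 further: negative values mostly reflect intrinsic compound fluorescence rather than true enhancement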
FAM quench CP1 = aptamer fluorescence quenching in GRK2 counter-screen | shares compounds with GRK2 inh | Carboxyfluorescein RNA aptamer on beads, flow cytometry quenching; active compounds read low | fluorescence response (% of DMSO), % at 10 µM | 2,000 tested, under 10 active | AID 504580;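 active means compounds that quench the bead-bound fluorescent RNA probe, cutting fluorescence to under half of the solvent control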;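 further: counterscreen run without GRK2 so only probe quenching by compound is measured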
GRK2 confirm 2 = human GRK2 inhibition confirmation, cherry pick 2; AID 504782; bead-bound GRK2, FAM-aptamer displacement, flow cytometry; 360 tested, under 10 active; inhibition of aptamer binding, % at 10 µM; shares compounds with GRK2 inh;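 active means inhibition of aptamer binding above 40%, about triple the noise seen with nonglowing compounds, on plates passing quality control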;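 further: negative values mostly come from compounds that fluoresce themselves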
FAM quench CP2 = quenches fluorescent RNA aptamer, GRK2 hit artifact; shares compounds with GRK2 inh; carboxyfluorescein RNA aptamer beads, flow cytometry quenching; active compounds read low; fluorescence response vs DMSO, % at 10 µM; 360 tested, under 10 active;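 active means response vs DMSO under 50%, meaning signal dropped by over half, treated as fluorescence quencher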;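 further: labelled aptamer on streptavidin beads without GRK2 as a quench counter-screen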
A number is an active result; i = inactive; nt = not tested or not shown. A selection: hits, their analogues and other compounds. The true share with any hit is near 1.6%.

SMILES	Efflux pump mplx	CR mimetic SO	GRK2 inh	ATG4B inh	GRK2 CP1	FAM quench CP1	others
CCOC(=O)C1CCN(C(=O)C(=O)c2cn(CC(=O)N3CCCCCC3)c3ccccc23)CC1	i	i	42.0	i	nt	nt	GRK2 confirm 2=i;FAM quench CP2=i
COc1ccccc1CNC(=O)C1CCCN(S(=O)(=O)c2ccc3c(c2)C(C)(C)C(=O)N3C)C1 (configuration not stated)	i	i	i	i	i	i
CCN(C[C@H]1N[C@@](CC)(C(=O)OC)[C@H]2C(=O)N(Cc3ccccc3)C(=O)[C@@H]12)C(=O)C1CCCCC1	i	i	i	i	nt	nt
Cc1ccc(NC(=O)CN2C(=O)N/C(=C/c3ccc(N4CCOCC4)cc3)C2=O)cc1	i	i	i	i	nt	nt
Cc1ccc(F)cc1NC(=O)CN1C(=O)NC2(CCCc3ccccc32)C1=O (configuration not stated)	i	i	i	i	nt	nt
Nc1ccc(Nc2ccc([N+](=O)[O-])cc2[N+](=O)[O-])cc1	i	i	84.0	i	i	i
COc1ccc(OC)c(NC(=O)CSc2nc(N3CCOCC3)nc(N3CCOCC3)n2)c1	i	i	i	i	nt	nt
CCOc1ccc(CNC(=O)c2cccc(NC(=O)C3=C(C)OCCS3)c2)cc1	i	i	i	i	i	i
Cc1ccc(-c2ccccc2)n1-c1ccc(C(=O)O)cc1	i	i	51	i	i	i	GRK2 confirm 2=i;FAM quench CP2=i
Cc1ccccc1NC(=O)CN1C(=O)N/C(=C\c2ccc(N3CCOCC3)c(F)c2)C1=O	i	i	i	i	i	i
COc1cc(C(=O)NC(C(=O)Nc2cccc(C(C)=O)c2)C(C)C)cc(OC)c1OC (configuration not stated)	i	i	i	i	nt	nt
CC(Oc1ccccc1)C(=O)N1CCN(c2ccc(N3CCOCC3)nn2)CC1 (configuration not stated)	i	i	i	i	i	i
O=C(N/N=C/c1ccc(O)cc1)c1[nH]c2ccc(Br)cc2c1-c1ccccc1	i	i	51.0	i	i	i
CN(C(=O)CNC(=O)c1ccc(Br)o1)C1CCCCC1	i	i	i	i	nt	nt
Cc1nc(Oc2cccc(Cl)c2)c2oc3ccccc3c2n1	i	i	41	i	i	i
COc1ccc(CCNC(=O)c2ccc3c(c2)OCCO3)cc1	i	i	i	i	nt	nt
COc1ccc(-c2cc3cc4c(cc3cn2)OCO4)cc1	i	i	41.0	i	nt	nt	GRK2 confirm 2=i;FAM quench CP2=i
NC(=O)C1=C(N=C2CCCCC2)CCCC1	nt	nt	nt	i	nt	nt
CC(=O)c1ccc(NC(=O)CSc2nnc(NC(=O)c3ccco3)s2)cc1	i	i	46	i	nt	nt	GRK2 confirm 2=i;FAM quench CP2=i
O=C(Cc1ccc(Br)c2ccccc12)N/N=C/c1ccccn1	i	i	i	i	nt	nt
O=Cc1ccc(OCC(=O)Nc2ccccc2-c2ccccc2)cc1	i	i	61.0	i	i	i
Cc1cccc(C(C)C)c1NC(=O)COC(=O)CN1C(=O)C2CC=CCC2C1=O (configuration not stated)	i	i	i	i	nt	nt
Cc1ccc(S(=O)(=O)N2CCN(C(=O)C3CCCO3)CC2)cc1C (configuration not stated)	i	i	i	i	nt	nt
CCc1cccc(NC(=O)C2CCCN(c3ncnc4c3nc3n4CCCCC3)C2)c1 (configuration not stated)	i	i	i	i	i	i
FC(F)(F)c1cc(-c2ccccn2)nc2cc(-c3ccccc3)nn12	i	i	i	i	nt	nt
SMILES	Efflux pump mplx	CR mimetic SO	GRK2 inh	ATG4B inh	GRK2 CP1	FAM quench CP1	others
O=C(NCc1ccccc1F)C1CCCN(S(=O)(=O)c2ccc(-n3cnnn3)cc2)C1 (configuration not stated)	i	i	i	i	i	i
COc1ccc(C(=O)COC(=O)Cn2[nH]c(=O)c3ccccc3c2=O)c(OC)c1	i	i	i	i	nt	nt
CC(C)C[C@H]1CN=C(Nc2ccccc2)N1CC1CCCCCC1	i	i	58.0	i	i	i
Cc1nc2sc(C(N)=O)c(N)c2c2c1CCCC2	i	i	nt	i	nt	nt
Cc1c(/C=C2\SC(=Nc3cccc(C(=O)O)c3)NC2=O)c2ccccc2n1C	i	i	64.0	i	i	i
O=C(COC(=O)c1ncc(Cl)c(Cl)c1Cl)NC(=O)c1ccccc1	i	i	i	i	nt	nt
CCCNC(=O)NC(=O)CSc1nnc(-c2ccncc2)n1CC	i	i	61.0	i	i	i
Cn1c(CNc2ccc(F)cc2)nc2ccccc21	i	i	i	i	nt	nt
